Test results as given in ChEMBL document CHEMBL1961873, “Compounds: GSK PKIS; Assays: Nanosyn kinase panel” (2012).

Columns and labels:
[1] = molecular target: Rho-associated protein kinase 1 (Homo sapiens) (UniProt Q13464); settings: at 1 µM;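 note: reported values are mean percent inhibition of ROCK1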
[2] = molecular target: Rho-associated protein kinase 2 (Homo sapiens) (UniProt O75116); settings: at 0.1 µM
[3] = molecular target: Rho-associated protein kinase 2 (Homo sapiens) (UniProt O75116); settings: at 1 µM
[4] = molecular target: Ribosomal protein S6 kinase alpha-1 (Homo sapiens) (UniProt Q15418); settings: at 0.1 µM
[5] = molecular target: Ribosomal protein S6 kinase alpha-1 (Homo sapiens) (UniProt Q15418); settings: at 1 µM
[6] = molecular target: Ribosomal protein S6 kinase alpha-3 (Homo sapiens) (UniProt P51812); settings: at 0.1 µM
[7] = molecular target: Ribosomal protein S6 kinase alpha-3 (Homo sapiens) (UniProt P51812); settings: at 1 µM
[8] = molecular target: Ribosomal protein S6 kinase alpha-2 (Homo sapiens) (UniProt Q15349); settings: at 0.1 µM
[9] = molecular target: Ribosomal protein S6 kinase alpha-2 (Homo sapiens) (UniProt Q15349); settings: at 1 µM
[10] = molecular target: Ribosomal protein S6 kinase alpha-6 (Homo sapiens) (UniProt Q9UK32); settings: at 0.1 µM
[11] = molecular target: Ribosomal protein S6 kinase alpha-6 (Homo sapiens) (UniProt Q9UK32); settings: at 1 µM
[12] = molecular target: T1, Serine/threonine-protein kinase Sgk1 (Homo sapiens) (UniProt O00141); settings: at 0.1 µM
T1 sequence (whole entry): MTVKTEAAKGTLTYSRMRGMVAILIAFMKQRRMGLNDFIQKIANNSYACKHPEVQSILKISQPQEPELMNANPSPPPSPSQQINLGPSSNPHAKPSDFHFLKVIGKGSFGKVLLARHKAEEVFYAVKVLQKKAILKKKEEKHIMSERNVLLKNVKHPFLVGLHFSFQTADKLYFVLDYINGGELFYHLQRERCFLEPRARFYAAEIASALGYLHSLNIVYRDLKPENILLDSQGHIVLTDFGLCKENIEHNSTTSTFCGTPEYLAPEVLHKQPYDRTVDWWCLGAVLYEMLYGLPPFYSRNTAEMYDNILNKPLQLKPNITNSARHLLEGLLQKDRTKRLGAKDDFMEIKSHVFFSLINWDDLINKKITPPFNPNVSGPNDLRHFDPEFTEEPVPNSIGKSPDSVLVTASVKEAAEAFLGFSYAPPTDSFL

[13] = molecular target: T1, Serine/threonine-protein kinase Sgk1 (Homo sapiens); settings: at 1 µM
[14] = molecular target: T2, Serine/threonine-protein kinase Sgk2 (Homo sapiens) (UniProt Q9HBY8); settings: at 0.1 µM
T2 sequence (whole entry): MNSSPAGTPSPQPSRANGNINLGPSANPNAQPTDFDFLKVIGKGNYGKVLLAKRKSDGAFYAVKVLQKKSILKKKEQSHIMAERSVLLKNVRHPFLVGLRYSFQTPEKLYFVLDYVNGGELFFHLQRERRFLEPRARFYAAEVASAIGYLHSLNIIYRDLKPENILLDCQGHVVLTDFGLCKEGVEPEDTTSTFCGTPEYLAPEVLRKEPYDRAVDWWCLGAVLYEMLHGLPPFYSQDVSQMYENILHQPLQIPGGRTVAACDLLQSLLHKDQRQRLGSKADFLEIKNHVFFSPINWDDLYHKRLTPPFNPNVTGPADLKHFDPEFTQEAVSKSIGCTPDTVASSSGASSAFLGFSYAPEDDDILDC

[15] = molecular target: T2, Serine/threonine-protein kinase Sgk2 (Homo sapiens); settings: at 1 µM
[16] = molecular target: T3, Serine/threonine-protein kinase Sgk3 (Homo sapiens) (UniProt Q96BR1); settings: at 0.1 µM
T3 sequence (whole entry): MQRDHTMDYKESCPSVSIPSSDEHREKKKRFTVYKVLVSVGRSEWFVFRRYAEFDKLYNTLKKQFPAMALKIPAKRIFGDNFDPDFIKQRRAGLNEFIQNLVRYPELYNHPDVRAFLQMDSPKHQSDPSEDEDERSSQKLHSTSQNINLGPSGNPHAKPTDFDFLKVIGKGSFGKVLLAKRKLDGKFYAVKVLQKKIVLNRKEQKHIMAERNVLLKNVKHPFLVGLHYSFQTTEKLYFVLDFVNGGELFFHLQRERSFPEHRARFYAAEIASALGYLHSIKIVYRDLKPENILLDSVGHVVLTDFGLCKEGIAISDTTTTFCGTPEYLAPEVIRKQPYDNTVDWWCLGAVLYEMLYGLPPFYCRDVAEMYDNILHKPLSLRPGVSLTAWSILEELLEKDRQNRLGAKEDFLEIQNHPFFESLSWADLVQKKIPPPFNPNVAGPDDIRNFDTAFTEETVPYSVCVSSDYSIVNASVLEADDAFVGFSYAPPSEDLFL

[17] = molecular target: T3, Serine/threonine-protein kinase Sgk3 (Homo sapiens); settings: at 1 µM
[18] = molecular target: 5'-AMP-activated protein kinase catalytic subunit alpha-1 (Homo sapiens) (UniProt Q13131); settings: at 0.1 µM
[19] = molecular target: 5'-AMP-activated protein kinase catalytic subunit alpha-1 (Homo sapiens) (UniProt Q13131); settings: at 1 µM
[20] = molecular target: 5'-AMP-activated protein kinase catalytic subunit alpha-2 (Homo sapiens) (UniProt P54646); settings: at 0.1 µM;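 note: mean inhibition measured on the AMPK complex of alpha2, beta1 and gamma1 subunits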
Sequence of 5'-AMP-activated protein kinase catalytic subunit alpha-2 (Homo sapiens) (P54646 whole entry, looked up): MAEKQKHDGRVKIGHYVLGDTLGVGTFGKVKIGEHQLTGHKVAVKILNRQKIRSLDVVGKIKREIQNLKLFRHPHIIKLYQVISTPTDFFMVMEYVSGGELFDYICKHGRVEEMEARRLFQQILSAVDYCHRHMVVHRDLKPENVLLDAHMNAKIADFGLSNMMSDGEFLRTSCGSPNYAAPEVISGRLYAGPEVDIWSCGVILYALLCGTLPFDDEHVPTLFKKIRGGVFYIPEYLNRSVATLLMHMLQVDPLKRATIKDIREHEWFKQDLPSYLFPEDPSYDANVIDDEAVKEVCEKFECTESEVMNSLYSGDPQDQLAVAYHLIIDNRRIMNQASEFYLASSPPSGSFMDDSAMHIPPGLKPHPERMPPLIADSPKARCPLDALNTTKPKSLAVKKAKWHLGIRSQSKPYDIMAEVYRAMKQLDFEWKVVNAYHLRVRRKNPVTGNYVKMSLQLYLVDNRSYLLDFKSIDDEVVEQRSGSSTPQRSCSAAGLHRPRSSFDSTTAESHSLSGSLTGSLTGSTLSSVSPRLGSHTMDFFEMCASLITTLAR

Sequence of Ribosomal protein S6 kinase alpha-1 (Homo sapiens) (Q15418 whole entry): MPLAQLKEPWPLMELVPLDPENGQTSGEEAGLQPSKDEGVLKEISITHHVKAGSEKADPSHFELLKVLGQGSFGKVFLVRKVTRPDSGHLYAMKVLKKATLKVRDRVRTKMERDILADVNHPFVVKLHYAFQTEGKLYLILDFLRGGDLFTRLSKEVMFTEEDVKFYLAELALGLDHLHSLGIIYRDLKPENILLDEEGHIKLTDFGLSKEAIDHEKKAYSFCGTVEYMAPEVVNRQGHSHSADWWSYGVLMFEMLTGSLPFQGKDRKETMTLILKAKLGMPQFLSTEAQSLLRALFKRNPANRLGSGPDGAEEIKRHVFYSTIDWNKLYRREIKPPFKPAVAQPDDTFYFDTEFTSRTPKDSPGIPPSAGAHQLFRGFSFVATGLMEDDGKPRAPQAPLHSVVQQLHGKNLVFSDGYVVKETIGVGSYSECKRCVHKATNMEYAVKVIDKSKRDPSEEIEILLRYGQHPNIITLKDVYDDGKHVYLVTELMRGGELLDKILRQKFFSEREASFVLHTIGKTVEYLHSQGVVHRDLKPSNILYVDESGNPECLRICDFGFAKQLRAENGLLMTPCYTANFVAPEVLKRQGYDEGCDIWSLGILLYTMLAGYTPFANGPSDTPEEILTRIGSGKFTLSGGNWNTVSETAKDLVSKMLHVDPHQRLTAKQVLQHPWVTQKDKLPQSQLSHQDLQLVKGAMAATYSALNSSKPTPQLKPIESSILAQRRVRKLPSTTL
Sequence of Ribosomal protein S6 kinase alpha-2 (Homo sapiens) (Q15349 whole entry): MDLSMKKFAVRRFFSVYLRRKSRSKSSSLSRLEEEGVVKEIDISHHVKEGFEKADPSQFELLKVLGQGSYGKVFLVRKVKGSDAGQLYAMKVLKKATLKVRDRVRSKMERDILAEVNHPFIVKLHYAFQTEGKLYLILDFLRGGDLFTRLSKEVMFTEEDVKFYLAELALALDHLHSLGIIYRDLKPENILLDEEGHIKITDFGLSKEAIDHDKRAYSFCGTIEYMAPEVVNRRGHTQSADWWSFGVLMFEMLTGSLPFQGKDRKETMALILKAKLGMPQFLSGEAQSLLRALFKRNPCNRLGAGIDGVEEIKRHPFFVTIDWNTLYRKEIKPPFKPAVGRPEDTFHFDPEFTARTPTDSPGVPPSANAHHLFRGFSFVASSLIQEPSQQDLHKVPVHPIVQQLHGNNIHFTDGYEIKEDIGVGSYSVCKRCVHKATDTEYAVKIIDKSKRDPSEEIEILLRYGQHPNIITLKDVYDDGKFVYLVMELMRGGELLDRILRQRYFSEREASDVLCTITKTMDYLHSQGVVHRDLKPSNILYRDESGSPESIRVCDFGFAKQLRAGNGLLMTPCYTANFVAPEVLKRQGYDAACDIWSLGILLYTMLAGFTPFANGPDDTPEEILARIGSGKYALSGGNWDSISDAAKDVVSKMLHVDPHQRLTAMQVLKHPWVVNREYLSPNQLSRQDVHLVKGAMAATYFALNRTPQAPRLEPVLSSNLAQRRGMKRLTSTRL
Sequence of Rho-associated protein kinase 2 (Homo sapiens) (O75116 whole entry, looked up): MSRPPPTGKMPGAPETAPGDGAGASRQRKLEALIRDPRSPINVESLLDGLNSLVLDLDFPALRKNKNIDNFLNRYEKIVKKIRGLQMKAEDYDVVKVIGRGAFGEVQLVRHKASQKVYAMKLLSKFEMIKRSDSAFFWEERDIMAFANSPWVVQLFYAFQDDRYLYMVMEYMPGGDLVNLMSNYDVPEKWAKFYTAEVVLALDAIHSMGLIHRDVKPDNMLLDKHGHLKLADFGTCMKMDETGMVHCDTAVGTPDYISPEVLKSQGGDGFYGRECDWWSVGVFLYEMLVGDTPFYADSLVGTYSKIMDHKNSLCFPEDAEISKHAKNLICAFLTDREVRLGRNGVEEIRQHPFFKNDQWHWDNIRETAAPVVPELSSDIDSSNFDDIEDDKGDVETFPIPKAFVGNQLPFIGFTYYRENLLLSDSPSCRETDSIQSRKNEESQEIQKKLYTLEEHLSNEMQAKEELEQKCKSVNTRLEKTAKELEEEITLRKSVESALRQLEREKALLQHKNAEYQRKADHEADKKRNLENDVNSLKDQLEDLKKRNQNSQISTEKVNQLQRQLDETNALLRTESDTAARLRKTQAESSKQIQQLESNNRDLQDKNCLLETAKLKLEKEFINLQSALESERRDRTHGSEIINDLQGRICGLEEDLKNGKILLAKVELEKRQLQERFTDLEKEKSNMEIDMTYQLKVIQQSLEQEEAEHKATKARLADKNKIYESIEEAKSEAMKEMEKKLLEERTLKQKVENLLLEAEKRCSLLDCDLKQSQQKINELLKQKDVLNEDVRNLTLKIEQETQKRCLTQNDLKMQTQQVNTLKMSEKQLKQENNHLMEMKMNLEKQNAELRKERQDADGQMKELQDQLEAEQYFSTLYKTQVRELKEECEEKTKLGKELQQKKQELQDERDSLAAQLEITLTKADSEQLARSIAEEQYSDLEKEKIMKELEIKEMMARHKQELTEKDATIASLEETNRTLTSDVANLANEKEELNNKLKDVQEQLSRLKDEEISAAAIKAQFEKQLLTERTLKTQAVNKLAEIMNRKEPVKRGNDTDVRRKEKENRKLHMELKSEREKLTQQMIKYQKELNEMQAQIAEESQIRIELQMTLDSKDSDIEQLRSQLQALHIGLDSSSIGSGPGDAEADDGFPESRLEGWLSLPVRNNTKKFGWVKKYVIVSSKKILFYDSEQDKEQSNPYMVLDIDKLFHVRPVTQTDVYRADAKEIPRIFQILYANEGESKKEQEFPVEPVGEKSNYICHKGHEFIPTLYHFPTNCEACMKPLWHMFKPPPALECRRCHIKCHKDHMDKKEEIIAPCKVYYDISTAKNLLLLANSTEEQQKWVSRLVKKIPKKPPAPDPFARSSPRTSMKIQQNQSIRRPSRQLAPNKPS
Sequence of Ribosomal protein S6 kinase alpha-6 (Homo sapiens) (Q9UK32 whole entry): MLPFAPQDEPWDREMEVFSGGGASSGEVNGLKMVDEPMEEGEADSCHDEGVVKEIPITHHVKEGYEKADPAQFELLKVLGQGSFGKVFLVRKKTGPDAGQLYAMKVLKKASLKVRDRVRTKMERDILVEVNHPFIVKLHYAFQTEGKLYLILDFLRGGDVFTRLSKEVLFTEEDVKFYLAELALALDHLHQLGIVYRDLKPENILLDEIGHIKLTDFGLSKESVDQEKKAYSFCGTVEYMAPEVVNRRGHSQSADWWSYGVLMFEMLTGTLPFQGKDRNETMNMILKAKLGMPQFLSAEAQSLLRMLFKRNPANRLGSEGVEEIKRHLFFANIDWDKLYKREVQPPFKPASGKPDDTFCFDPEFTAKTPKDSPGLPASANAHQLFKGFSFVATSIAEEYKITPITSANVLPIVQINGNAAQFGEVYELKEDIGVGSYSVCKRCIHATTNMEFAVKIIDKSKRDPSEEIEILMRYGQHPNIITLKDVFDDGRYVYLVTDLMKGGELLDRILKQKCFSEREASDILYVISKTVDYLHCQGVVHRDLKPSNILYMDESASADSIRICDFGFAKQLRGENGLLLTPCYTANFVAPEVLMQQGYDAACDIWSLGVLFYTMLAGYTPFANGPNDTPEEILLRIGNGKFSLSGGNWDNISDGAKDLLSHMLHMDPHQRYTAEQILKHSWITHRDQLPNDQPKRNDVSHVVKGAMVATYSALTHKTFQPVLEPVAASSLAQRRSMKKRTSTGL
Sequence of Ribosomal protein S6 kinase alpha-3 (Homo sapiens) (P51812 whole entry): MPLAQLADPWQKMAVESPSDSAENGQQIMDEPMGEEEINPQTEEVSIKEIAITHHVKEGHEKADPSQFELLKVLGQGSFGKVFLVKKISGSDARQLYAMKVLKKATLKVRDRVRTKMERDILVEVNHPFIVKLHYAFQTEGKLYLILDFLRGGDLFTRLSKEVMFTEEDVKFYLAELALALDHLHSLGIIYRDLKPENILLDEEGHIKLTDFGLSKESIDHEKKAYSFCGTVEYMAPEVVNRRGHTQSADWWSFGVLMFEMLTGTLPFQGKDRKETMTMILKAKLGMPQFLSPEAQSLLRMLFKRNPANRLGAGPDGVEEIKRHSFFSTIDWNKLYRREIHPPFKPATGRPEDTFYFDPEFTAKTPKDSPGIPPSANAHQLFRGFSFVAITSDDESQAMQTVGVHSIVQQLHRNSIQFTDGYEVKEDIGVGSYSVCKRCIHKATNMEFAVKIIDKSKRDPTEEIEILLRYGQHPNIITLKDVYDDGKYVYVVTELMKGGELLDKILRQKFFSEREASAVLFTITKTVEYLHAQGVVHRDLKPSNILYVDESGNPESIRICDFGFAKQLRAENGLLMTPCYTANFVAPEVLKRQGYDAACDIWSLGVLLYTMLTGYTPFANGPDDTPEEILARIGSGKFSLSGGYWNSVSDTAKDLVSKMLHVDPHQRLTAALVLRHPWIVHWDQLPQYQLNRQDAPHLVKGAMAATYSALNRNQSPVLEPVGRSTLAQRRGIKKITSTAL

Row | Structure (SMILES) | inhibition [1] [%] | inhibition [2] [%] | inhibition [3] [%] | inhibition [4] [%] | inhibition [5] [%] | inhibition [6] [%] | inhibition [7] [%] | inhibition [8] [%] | inhibition [9] [%] | inhibition [10] [%] | inhibition [11] [%] | inhibition [12] [%] | inhibition [13] [%] | inhibition [14] [%] | inhibition [15] [%] | inhibition [16] [%] | inhibition [17] [%] | inhibition [18] [%] | inhibition [19] [%] | inhibition [20] [%]
1 | COc1ccc(COc2ccc(Cc3cnc(N)nc3N)cc2OC)cc1 | 2.94 | 1.54 | -1.22 | 1.36 | -1.81 | 0.78 | -0.8 | 0.01 | -1 | 0.69 | -0.61 | 5.08 | 1.31 | 4.24 | 3 | 2.57 | 1.28 | -0.17 | -0.28 | 2.65
2 | NS(=O)(=O)c1ccc(N/N=C2\C(=O)Nc3ccc(C(=O)NCCc4c[nH]cn4)cc32)cc1 | 7.56 | 3 | 12.4 | 3.37 | 12 | 2.21 | 11.9 | 5.36 | 23.5 | 4.08 | 22.2 | 4.44 | 14.1 | 4.28 | 5.53 | 3.07 | 4.22 | 57.3 | 86.6 | 23.9
3 | CN1CCC(C(=O)Nc2n[nH]c3nnc(-c4ccccc4)cc23)CC1 | 1.3 | 3.27 | 7.43 | 2.04 | 3.41 | 1.58 | 3.98 | 2.42 | 3.15 | 0.86 | 1.86 | 3.01 | 6.62 | 4.36 | 3.52 | 2.89 | 5.04 | 5.95 | 5.95 | 4.12
4 | O=C1NC(=O)C(c2ccc(Cl)cc2)=C1Nc1ccc(Cl)c(C(=O)O)c1 | 1.07 | -1.68 | -2.33 | -0.77 | -0.61 | -1.11 | -1.86 | -1.33 | -1.11 | -1.33 | -1.03 | 1.08 | -1.96 | -3.55 | -0.77 | -1.08 | -4.32 | -0.6 | -0.54 | 0.26
5 | O=C1NC(=O)C(c2ccccc2Cl)=C1Nc1cccc(O)c1 | 4.61 | 6.16 | 3.66 | 1.82 | 4.3 | 1.65 | 4.49 | 2.1 | 6.19 | 0.75 | 7.12 | 1.25 | 2.8 | 0.71 | 1.41 | 4.44 | 0.72 | 1.85 | 5.89 | -0.21
6 | CCN1CCC(CC(=O)Nc2n[nH]c3nc(-c4cccs4)c(Br)cc23)CC1 | -0.45 | -0.91 | 0.3 | -1.31 | -0.49 | -0.78 | -0.3 | -1.79 | 0.38 | -1.6 | 1.64 | -1.12 | -1.95 | -5.07 | -0.81 | -2.7 | -2.06 | -0.96 | 4.08 | 3.33
7 | COc1ccc2cc(-c3c(-c4ccncc4)nc(-c4ccc([S+](C)[O-])cc4)n3C)ccc2c1 (configuration not stated) | 0.63 | 2.12 | -0.11 | 0.79 | 0.09 | 1.33 | 0.81 | 2.14 | 3.12 | 0.84 | 1.25 | 1.97 | 0.68 | 2.93 | -0.04 | 2.63 | 4.38 | 3.11 | 1.29 | 1.9
8 | COc1cc2c(cc1Nc1nc(N3CCc4ccccc43)c3cc[nH]c3n1)N(C(=O)CN(C)C)CC2 | 1.14 | 0.55 | -1.46 | 0.16 | 0.41 | 0.21 | -1.32 | 0.86 | 0.48 | 1.57 | 0.95 | 0.53 | 1.07 | -0.51 | 2.34 | 1.69 | -0.59 | 2.03 | 0.36 | -1.68
9 | NS(=O)(=O)c1cccc(-c2ccc3c(NC(=O)C4CC4)n[nH]c3c2)c1 | 1.53 | 0.53 | 2.48 | 0.46 | 3.07 | 0.8 | 2.45 | -0.89 | 0.27 | -0.55 | 0.54 | 1.71 | 2.69 | 3.21 | -4.4 | 0.09 | 0.67 | -0.48 | 0.34 | 3.53
10 | Cn1cc(C=C2C(=O)Nc3cccnc32)c2ccccc21 | 5.28 | 2.47 | 8.3 | 0.08 | 5.16 | – | – | 1.73 | 7.9 | 2.64 | 10.2 | 1.6 | 5.51 | -2.41 | 1.75 | 1.35 | 0.63 | 5.84 | 14.8 | 4.46
11 | Nc1ncnc2occ(-c3ccc(NC(=O)Nc4cc(C(F)(F)F)cc(C(F)(F)F)c4)cc3)c12 | 41.1 | 20.3 | 71.6 | 3.14 | 41.1 | 0.64 | 9.39 | 6.07 | 38.8 | 0.65 | 5.35 | -0.37 | 1.38 | 2.27 | 2.02 | 0.27 | -0.52 | 1.68 | 0.27 | -0.39
12 | CCn1c(-c2nonc2N)nc2cnc(Oc3cccc(NC(=O)c4ccc(OCCN5CCOCC5)cc4)c3)cc21 | – | 90 | 90.5 | 26.1 | 70.6 | 12.2 | 54.6 | 15.6 | 61 | 2.18 | 13.8 | 7.56 | 34.7 | 15.7 | 58.5 | 36.3 | 74.3 | 2.28 | 2.06 | 2.76
13 | Cc1cccc(-c2n[nH]cc2-c2ccc3ncccc3n2)n1 | -0.22 | 0.72 | -0.18 | -0.36 | 0.1 | 1.16 | 1.24 | 0.29 | 1.84 | 0.98 | 1.71 | 0.86 | 1.34 | 0.23 | 0.54 | 0.78 | -0.02 | 1.82 | 0.12 | 0.85
14 | NC(=O)c1cccc(Nc2nccc(Nc3cccc4[nH]ncc34)n2)c1 | 7.57 | 1.22 | 13.4 | -0.17 | 7.69 | -0.11 | 8.36 | -1.89 | 2.72 | 0.56 | 9.04 | -1.84 | 1.71 | -4.35 | -0.81 | -4.06 | -1.36 | 3.35 | 18.5 | 2.4
